Measurements as given in PubChem BioAssay (Tox21).
Inconclusive results are not listed. Where a call stands in place of a potency, no number is given. Values without a mark were called inactive. Active and inactive are the calls of the source. Calls follow the shape of the dose curve; as a rule, active = well fitted curve in the direction sought with a large enough effect in the repeat runs; inconclusive = weak or mixed curves; inactive = no such curve, though single readings can be large; an effect the other way counts as inactive or inconclusive. Positions of bridges follow the written chain, without caps; N, C: chain ends. Non-standard residues stand in square brackets, D forms with d. Residues, ends and D or L forms follow the SMILES beside them. *: point of attachment. Dab(CH2SO3H) = N[C@@H](CCNCS(=O)(=O)O)C(=O)O; X3 = CC[C@@H](C)CCCCC(=O)*; Dab = NCC[C@H](N)C(=O)O

Assays:
[1] = biological target: Nuclear receptor subfamily 1 group I member 2 (Rattus norvegicus) (UniProt Q9R1A7); test: Rat pregnane X receptor (rPXR) activation by small molecules, qHTS assay (AID 1346983); details: rPXR luciferase reporter cells, One-Glo luminescence, 24 h; max activation: stronger effect = higher value; also: nearly all actives have a fitted effect of over 20% in size; also: potency is read from the fitted curve at half-maximal effect
Method in brief: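 Cell-based rPXR activation assay: rPXR cells, 2,000 per well, rested 5hr at 37 C, then exposed to compounds in DMSO for 24 hr at 37 C. Luciferase activity read by One-Glo luminescence after 30 min at room temperature.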

[2] = biological target: Nuclear receptor subfamily 1 group I member 2 (Homo sapiens) (UniProt O75469); test: Human pregnane X receptor (PXR) activation by small molecules, qHTS assay (AID 1346985); details: DPX-2 HepG2 CYP3A4-luciferase, 24 h; series mostly up to 38.3 µM; also: nearly all actives have a fitted effect of over 40% in size
Method in brief: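 DPX-2 cells (HepG2 co-transfected with a PXR response element and a CYP3A4-promoter luciferase construct) were seeded at 2,000 per well, rested 5 hr at 37C, then exposed to DMSO-dissolved compounds for 24 hr. Activation was read as luciferase luminescence.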

[3] = biological target: Nuclear receptor subfamily 1 group I member 2 (Homo sapiens) (UniProt O75469); test: CYP3A4 induction through human pregnane X receptor (PXR) by small molecules, qHTS assay (AID 1346984); details: DPX-2 HepG2 PXR, CYP3A4-luciferin luminescence, 24 h; series mostly up to 46.1 µM; also: nearly all actives have a fitted effect of over 40% in size
Method in brief: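 DPX-2 reporter cells; 24h cpd, 37C; Luciferin-IPA 3uM final x3h; One-Glo 30 min RT; lumi read.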

Nuclear receptor subfamily 1 group I member 2 (Rattus norvegicus), sequence (Q9R1A7 whole entry, looked up): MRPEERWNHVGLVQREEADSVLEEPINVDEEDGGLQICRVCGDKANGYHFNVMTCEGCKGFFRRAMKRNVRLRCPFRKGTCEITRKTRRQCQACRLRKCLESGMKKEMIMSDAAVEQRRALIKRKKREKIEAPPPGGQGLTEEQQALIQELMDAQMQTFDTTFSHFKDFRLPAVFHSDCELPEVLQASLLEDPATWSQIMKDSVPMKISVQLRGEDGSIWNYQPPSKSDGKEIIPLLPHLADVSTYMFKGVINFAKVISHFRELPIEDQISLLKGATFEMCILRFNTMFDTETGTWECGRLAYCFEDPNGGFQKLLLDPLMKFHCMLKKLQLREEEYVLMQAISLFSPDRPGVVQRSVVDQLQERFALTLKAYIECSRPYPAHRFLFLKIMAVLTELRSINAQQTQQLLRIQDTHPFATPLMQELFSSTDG

Structure (SMILES)	max activation [1]	Potency [2]	Potency [1]	Potency [3]
CC12CCC(C[N+](C)(CCC[N+](C)(C)C)C1)C2(C)C (configuration not stated)	-1.76%	inactive	–	–
CC/C=C\C/C=C\C/C=C\C/C=C\C/C=C\CCCC(=O)O	-0.855%	inactive	–	–
CC1(C)S[C@@H]2[C@H](NC(=O)[C@@H](NC(=O)N3CCNC3=O)c3ccccc3)C(=O)N2[C@H]1C(=O)O	-1.76%	inactive	–	–
C[C@@H]1C[C@H]2[C@@H]3C[C@H](F)C4=CC(=O)C=C[C@]4(C)[C@@]3(Cl)[C@@H](O)C[C@]2(C)[C@H]1C(=O)COC(=O)C(C)(C)C	–	inactive	2.82 µM (active)	inactive
CC(C)=CCC/C(C)=C/CC/C(C)=C/CC/C=C(\C)CC/C=C(\C)CCC=C(C)C	-2.04%	inactive	–	–
C=C1[C@H](CO)[C@@H](O)C[C@@H]1n1cnc2c(=O)[nH]c(N)nc21	-2.99%	inactive	–	inactive
C=N[C@@H](C(=O)N[C@@H]1C(=O)N2[C@@H]1SC(C)(C)[C@@H]2C(=O)O)c1ccccc1	-2.74%	inactive	–	–
O=C1c2c(O)cccc2[C@H]([C@@H]2O[C@H](CO)[C@@H](O)[C@H](O)[C@H]2O)c2cc(CO)cc(O)c21	0.818%	inactive	–	inactive
COC1[C@@H](O[C@@H]2O[C@H](C)[C@@H](O[C@H]3C[C@@](C)(O)[C@H](OC(=O)CC(C)C)[C@H](C)O3)[C@H](N(C)C)[C@H]2O)[C@@H](CC=O)C[C@@H](C)[C@@H](O)/C=C/C=C/C[C@@H](C)OC(=O)C[C@H]1OC(C)=O (some centres not stated)	-1.32%	inactive	–	–
CC(=O)NC[C@H]1CN(c2ccc(N3CCOCC3)c(F)c2)C(=O)O1	-2.66%	inactive	–	inactive
CCc1ncnc2cc(OC)c(OC)cc12	-3.13%	inactive	–	–
O=C(O)c1cc(=O)c2c3nc4ccccc4oc-3cc(=O)c2[nH]1	-7.15%	inactive	–	–
CC[C@@H](C)CCCCC(=O)N[C@@H](CCNCS(=O)(=O)O)C(=O)N[C@H](C(=O)N[C@@H](CCNCS(=O)(=O)O)C(=O)N[C@H]1CCNC(=O)[C@H]([C@@H](C)O)NC(=O)[C@H](CCNCS(=O)(=O)O)NC(=O)[C@H](CCNCS(=O)(=O)O)NC(=O)[C@H](CC(C)C)NC(=O)[C@@H](CC(C)C)NC(=O)[C@H](CCNCS(=O)(=O)O)NC1=O)[C@@H](C)O (X3-[Dab(CH2SO3H)]T[Dab(CH2SO3H)][Dab][Dab(CH2SO3H)][dL]L[Dab(CH2SO3H)][Dab(CH2SO3H)]T; lactam 4-C)	-6.38%	inactive	–	inactive
CCCCCCOC(=O)c1cccnc1	-0.199%	inactive	–	–
CNCC(=O)N[C@@H](CCCN=C(N)N)C(=O)N[C@H](C(=O)N[C@@H](Cc1ccc(O)cc1)C(=O)N[C@H](C(=O)N[C@@H](Cc1cnc[nH]1)C(=O)N1CCC[C@H]1C(=O)N[C@@H](C)C(=O)O)C(C)C)C(C)C	-0.307%	inactive	–	–
CC[C@H](C)C(=O)O[C@H]1CCC=C2C=C[C@H](C)[C@H](CC[C@@H]3C[C@@H](O)CC(=O)O3)[C@H]21	–	inactive	–	inactive
